# Active and inactive are the calls of the source.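 Rule for the calls: active = compounds killing one labelled cell type while sparing the other, by normalised counts and ratio limits, not self-fluorescent; inactive = the rest.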 Non-standard residues stand in square brackets, D forms with d. Residues, ends and D or L forms follow the SMILES beside them. pGlu = O=C1CC[C@@H](C(=O)O)N1; Thz = O=C(O)[C@@H]1CSCN1
# Assay: EMT-state selective cytotoxicity in co-culture – imaging, PC-3E GFP, TEM4-18 mCherry, primary screen (AID 1345086);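 note: cells exposed to compound for 72 h before imaging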;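 for red/green cell ratio (normalised): normalised mesenchymal count divided by normalised epithelial count so high means epithelial killing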
# Conditions: PC-3E GFP / TEM4-18 mCherry co-culture, imaging cell counts; at 1 µM; actives lie on both sides; counts scaled to control wells, 1 = unselective
row,Structure (SMILES),red/green cell ratio (normalised)
1,O=C1CN2Cc3c(ccc(Cl)c3Cl)N=C2N1,0.92 (inactive)
2,CNCC[C@H](Oc1cccc2ccccc12)c1cccs1,0.93 (inactive)
3,CSc1nc2cc(Oc3cccc(Cl)c3Cl)c(Cl)cc2[nH]1,0.82 (inactive)
4,CN(C)CCc1c[nH]c2ccc(Cn3cncn3)cc12,0.92 (inactive)
5,C[C@@H](c1ncncc1F)[C@](O)(Cn1cncn1)c1ccc(F)cc1F,1.03 (inactive)
6,CN(C)CCCC1(c2ccc(F)cc2)OCc2cc(C#N)ccc21 (centres undefined),1.17 (inactive)
7,CC(C)NCC(O)c1ccc(NS(C)(=O)=O)cc1 (centres undefined),0.8 (inactive)
8,O=C(c1ccc(OCCN2CCCCC2)cc1)c1c(-c2ccc(O)cc2)sc2cc(O)ccc12,1.03 (inactive)
9,O=C1CC[C@@H](C(=O)N2CSC[C@H]2C(=O)O)N1 ([pGlu]-[Thz]-OH),0.96 (inactive)
10,CN/C(=C\[N+](=O)[O-])NCCSCc1csc(CN(C)C)n1,0.9 (inactive)
11,CN(C)CCOc1ccc(/C(=C(/CCCl)c2ccccc2)c2ccccc2)cc1,0.97 (inactive)
12,CC(C)(S)C(N)C(=O)O (centres undefined),0.95 (inactive)
13,CC[C@H]1OC(=O)[C@H](C)[C@@H](O[C@H]2C[C@@](C)(OC)[C@@H](O)[C@H](C)O2)[C@H](C)[C@@H](O[C@@H]2O[C@H](C)C[C@H](N(C)C)[C@H]2O)[C@](C)(O)C[C@@H](C)CN(C)[C@H](C)[C@@H](O)[C@]1(C)O,1.25 (inactive)
14,NCC(O)c1ccc(O)c(O)c1 (centres undefined),1.25 (inactive)
15,CN1CC(=O)N2[C@H](c3ccc4c(c3)OCO4)c3[nH]c4ccccc4c3C[C@@H]2C1=O,1 (inactive)
16,Cc1cnc(C(=O)NCCc2ccc(S(=O)(=O)NC(=O)NC3CCCCC3)cc2)cn1,1.07 (inactive)
17,C/C(=C\C(=O)OCCCCCCCCC(=O)O)C[C@@H]1OC[C@H](C[C@@H]2O[C@H]2[C@@H](C)[C@H](C)O)[C@@H](O)[C@H]1O,1 (inactive)
18,C[C@H]1O[C@H](O[C@H]2[C@H](O)[C@@H](O)[C@@H](O[C@H]3[C@H](O)[C@@H](O)C(O)O[C@@H]3CO)O[C@@H]2CO)[C@H](O)[C@@H](O)[C@@H]1N[C@H]1C=C(CO)[C@@H](O)[C@H](O)[C@H]1O (some centres undefined),0.91 (inactive)
19,COc1ccc2[nH]c(S(=O)Cc3ncc(C)c(OC)c3C)nc2c1 (centres undefined),0.83 (inactive)
20,COc1c(N2C[C@@H]3CCCN[C@@H]3C2)c(F)cc2c(=O)c(C(=O)O)cn(C3CC3)c12,1.11 (inactive)
21,CCN(CC)CC#CCOC(=O)C(O)(c1ccccc1)C1CCCCC1 (centres undefined),1.02 (inactive)
22,CC(Cc1ccc(O)c(O)c1)(NN)C(=O)O (centres undefined),1.18 (inactive)

# Same assay, conditions: PC-3E GFP / TEM4-18 mCherry co-culture, imaging cell counts; measured here: epithelial PC-3E GFP cell survival; at 1 µM
row,Structure (SMILES),normalised cell number
1,O=C1CN2Cc3c(ccc(Cl)c3Cl)N=C2N1,0.86
2,CNCC[C@H](Oc1cccc2ccccc12)c1cccs1,1.07
3,CSc1nc2cc(Oc3cccc(Cl)c3Cl)c(Cl)cc2[nH]1,1.26
4,CN(C)CCc1c[nH]c2ccc(Cn3cncn3)cc12,1.24
5,C[C@@H](c1ncncc1F)[C@](O)(Cn1cncn1)c1ccc(F)cc1F,0.93
6,CN(C)CCCC1(c2ccc(F)cc2)OCc2cc(C#N)ccc21 (centres undefined),1.12
7,CC(C)NCC(O)c1ccc(NS(C)(=O)=O)cc1 (centres undefined),1.21
8,O=C(c1ccc(OCCN2CCCCC2)cc1)c1c(-c2ccc(O)cc2)sc2cc(O)ccc12,0.9
9,O=C1CC[C@@H](C(=O)N2CSC[C@H]2C(=O)O)N1 ([pGlu]-[Thz]-OH),0.97
10,CN/C(=C\[N+](=O)[O-])NCCSCc1csc(CN(C)C)n1,1.14
11,CN(C)CCOc1ccc(/C(=C(/CCCl)c2ccccc2)c2ccccc2)cc1,1.07
12,CC(C)(S)C(N)C(=O)O (centres undefined),1
13,CC[C@H]1OC(=O)[C@H](C)[C@@H](O[C@H]2C[C@@](C)(OC)[C@@H](O)[C@H](C)O2)[C@H](C)[C@@H](O[C@@H]2O[C@H](C)C[C@H](N(C)C)[C@H]2O)[C@](C)(O)C[C@@H](C)CN(C)[C@H](C)[C@@H](O)[C@]1(C)O,1.02
14,NCC(O)c1ccc(O)c(O)c1 (centres undefined),1.16
15,CN1CC(=O)N2[C@H](c3ccc4c(c3)OCO4)c3[nH]c4ccccc4c3C[C@@H]2C1=O,1.08
16,Cc1cnc(C(=O)NCCc2ccc(S(=O)(=O)NC(=O)NC3CCCCC3)cc2)cn1,0.87
17,C/C(=C\C(=O)OCCCCCCCCC(=O)O)C[C@@H]1OC[C@H](C[C@@H]2O[C@H]2[C@@H](C)[C@H](C)O)[C@@H](O)[C@H]1O,1.08
18,C[C@H]1O[C@H](O[C@H]2[C@H](O)[C@@H](O)[C@@H](O[C@H]3[C@H](O)[C@@H](O)C(O)O[C@@H]3CO)O[C@@H]2CO)[C@H](O)[C@@H](O)[C@@H]1N[C@H]1C=C(CO)[C@@H](O)[C@H](O)[C@H]1O (some centres undefined),1.1
19,COc1ccc2[nH]c(S(=O)Cc3ncc(C)c(OC)c3C)nc2c1 (centres undefined),1.11
20,COc1c(N2C[C@@H]3CCCN[C@@H]3C2)c(F)cc2c(=O)c(C(=O)O)cn(C3CC3)c12,0.89
21,CCN(CC)CC#CCOC(=O)C(O)(c1ccccc1)C1CCCCC1 (centres undefined),1.13
22,CC(Cc1ccc(O)c(O)c1)(NN)C(=O)O (centres undefined),1.1

# Reference: PubChem BioAssay
